Laboratory results taken from PubChem BioAssay (Tox21).
Results filed as inconclusive are left out. Unmarked numbers belong to inactive results. The source made the active and inactive calls. Calls follow the shape of the dose curve; as a rule, active = well fitted cell-killing curve with a large enough effect in the repeat runs; inconclusive = weak or mixed curves, or effect the other way; inactive = no such curve, though single readings can be large or run the other way. Positions of bridges follow the written chain, without caps; N, C: chain ends. Where a SMILES comes first, the peptide text is derived from it. Non-standard residues stand in square brackets, D forms with d. Residues, ends and D or L forms follow the SMILES beside them. hArg = N=C(N)NCCCC[C@H](N)C(=O)O; Mpa = O=C(O)CCS
% is scaled to controls: 0 for no effect and ±100 for the full control effect.

Assay: qHTS assay to identify small molecule antagonists of the peroxisome proliferator-activated receptor gamma (PPARg) signaling pathway - cell viability counter screen (AID 743194); also: nearly all actives have a fitted effect of over 55% in size
Settings: PPARg-bla HEK293H viability, CellTiter-Glo luminescence, 17 h, co-treated with 50 nM rosiglitazone; series mostly up to 62.6 µM
Description: U.S. Tox21 Program National Center for Advancing Translational Sciences [NCATS] NIH Chemical Genomics Center [NCGC] U.S. Environmental Protection Agency [EPA] National Institutes of Environmental Health Sciences [NIEHS] National Toxicology Program [NTP] U.S. Food and Drug Administration [FDA] Tox21 Assay Overview: The peroxisome proliferator-activated receptors (PPARs) are lipid-activated transcription factors of the nuclear receptor superfamily with three distinct subtypes namely PPAR alpha, PPAR delta (also called PPAR beta) and PPAR gamma (PPARg). All these subtypes heterodimerize with Retinoid X receptor (RXR) and these heterodimers regulate transcription of various genes. PPAR-gamma receptor (glitazone receptor) is involved in the regulation of glucose and lipid metabolism. To identify the compounds that activate PPAR-gamma signaling, GeneBLAzer PPAR gamma UAS-bla HEK293H cell line (Invitrogen, Carlsbad, CA, USA) containing a beta-lactamase reporter gene under the control of an Upstream Activator Sequence (UAS) was used to screen the Tox21 compound library. The cytotoxicity of the Tox21 compound library against the PPARg-bla cell line was tested in parallel by measuring the cell viability using CellTiter-Glo assay in the same wells.
Tox21 Assay Protocol Summary: PPARg-bla cells were dispensed at 3000 cells/5uL/well in 1536-well black wall/clear bottom plates using a Multidrop Combi (Thermo Fisher Scientific, Waltham, MA) dispenser. After the assay plates were incubated at 37 C and 5% CO2 for 5 h, 23 nL of compounds dissolved in DMSO, positive controls or DMSO only was transferred to the assay plate by a Pintool station (Kalypsys, San Diego, CA), followed by addition of 1ul Rosiglitazone (50 nM, final concentration in the wells). The assay plates were incubated at 37 C for 17 h, and then 1 uL of LiveBLAzerTM B/G FRET substrate was added using a Bioraptr Flying Reagent Dispenser (FRD) workstation (Beckman Coulter, Indianapolis, IN, USA). The assay plates were incubated at room temperature for 1 h and fluorescence intensity was measured by an Envision plate reader (PerkinElmer, Shelton, CT). For cell viability readout that measures cytotoxicity, 4 ul/well of CellTiter-Glo reagent was added into the assay plates using a Flying Reagent Dispenser. After 30 min incubation at room temperature, the luminescence intensity in the plates was measured using a ViewLux plate reader (PerkinElmer).
For `CN(C)CCCO[C@@H]1[C@H]2OC(C)(C)O[C@H]2O[C@@H]1C(O)CO` (stereo not given in full), the outcome was “inactive”. For `CC(=O)O[Si](C)(OC(C)=O)OC(C)=O`, the outcome was “inactive”. With `CN1CCOC(c2ccccc2)c2ccccc2C1` (stereo not given) the outcome was “inactive”. In the case of `Cc1ccc(N)cc1S(=O)(=O)O`, the outcome is reported as “inactive”. In the case of `CCc1occc(=O)c1O`, the outcome is reported as “inactive”. In the case of `CC1(C)Cc2cccc(N)c2O1`, the outcome is reported as “inactive”. In the case of `COc1cc(/C=C/C(N)=O)cc(OC)c1OC`, the outcome is reported as “inactive”. In the case of `C=CCSSCCC`, the outcome is reported as “inactive”. With `CCCCOC(=O)[C@H](C)O` the outcome was “inactive”. In the case of `CC(=O)c1cc(C)oc1C`, the outcome is reported as “inactive”. In the case of `C/C(=C1\CCOC(=O)S1)N(C=O)Cc1cnc(C)nc1N`, the outcome is reported as “inactive”. With `CCOC(=O)CC1(C)OCC(C)O1` (stereo not given) the outcome was “inactive”. For `CCCC(CC)c1ccccc1` (stereo not given), the outcome was “inactive”. With `CCCCCCCCCCOC(C)=O` the outcome was “inactive”. With `O=C(O)[C@H](O)c1ccccc1` the outcome was “inactive”. For `CCCCCCCCCCCCCCC(=O)NC(CO)CCCCCCCCCCCCCC` (stereo not given), the outcome was “inactive”. For `O=C1c2ccccc2C(=O)c2cc(Cl)ccc21`, the activity change, negative = cytotoxicity was 2.72% [at 5.95 µM]. With `C=C(C)c1cccc(C(C)(C)N=C=O)c1` the outcome was “inactive”. For `NC(=O)[C@@H]1CSSCCC(=O)N[C@@H](CCCCN=C(N)N)C(=O)NCC(=O)N[C@@H](CC(=O)O)C(=O)N[C@@H](Cc2c[nH]c3ccccc23)C(=O)N2CCC[C@H]2C(=O)N1` ([Mpa][hArg]GDWPC-NH2; disulfide 1-7), the outcome was “inactive”. With `O=Cc1ccccc1Cl` the outcome was “inactive”. With `COC(=O)CCCCC(=O)O` the outcome was “inactive”. For `C[C@]12CCC(=O)C=C1CC[C@H]1[C@@H]3CC[C@](O)(C(=O)CO)[C@@]3(C)C[C@H](O)[C@@]12F`, the outcome was “inactive”. For `CC(C)OC(=O)CCC(=O)OC(C)C`, the outcome was “inactive”. In the case of `CC(C)CCOC(=O)c1ccccc1`, the outcome is reported as “inactive”. In the case of `CC(O)CC(C)O` (stereo not given), the outcome is reported as “inactive”. With `CCCCCCCCCCCCCCCCCC#N` the outcome was “inactive”. In the case of `CCCc1ccc(O)cc1`, the outcome is reported as “inactive”. With `CCCC(=O)OCCC(C)CCC=C(C)C` (stereo not given) the outcome was “inactive”. With `CC(C)NC(=O)c1ccc(C=O)cc1` the outcome was “inactive”. With `Cn1nnc2c(C(N)=O)ncn2c1=O` the outcome was “inactive”. In the case of `O=C(Cn1ccnc1[N+](=O)[O-])NCc1ccccc1`, the outcome is reported as “inactive”. For `CC(=O)N[C@@H](CO)C(=O)N[C@@H](CC(=O)O)C(=O)N[C@@H](CCCCN)C(=O)N1CCC[C@H]1C(=O)O` (Ac-SDKP-OH), the outcome was “inactive”. For `CCOC(CN1CCN(CC(C)C(=O)c2ccccc2)CC1)c1ccccc1` (stereo not given), the outcome was “inactive”. For `CC(=O)Nc1ccc(OC(=O)c2ccccc2OC(C)=O)cc1`, the outcome was “inactive”. For `CC1CCc2c(N3CCC(O)CC3)c(F)cc3c(=O)c(C(=O)O)cn1c23` (stereo not given), the outcome was “inactive”. In the case of `CCN1CCCC1CN` (stereo not given), the outcome is reported as “inactive”. With `O=C(O)CONC(=O)c1ccccc1` the outcome was “inactive”. With `C=CC(=O)CCCCC` the outcome was “inactive”. With `COc1cc(OC)nc(O[C@H](C(=O)O)C(OC)(c2ccccc2)c2ccccc2)n1` the outcome was “inactive”. With `c1ccc2c(CC3=NCCN3)cccc2c1` the outcome was “inactive”.
